Screening data as filed in PubChem BioAssay.
GBA mod: modulators of human glucocerebrosidase; P04062; purified enzyme, resorufin glucoside fluorescence (screen aimed at inhibitors), 20 min; Potency, µM; 1.1% of 48,000 active; AID 360; in the data active = potency below about 15 µM;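 note: the screen sought inhibitors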
Target sequence (P04062 whole entry, looked up): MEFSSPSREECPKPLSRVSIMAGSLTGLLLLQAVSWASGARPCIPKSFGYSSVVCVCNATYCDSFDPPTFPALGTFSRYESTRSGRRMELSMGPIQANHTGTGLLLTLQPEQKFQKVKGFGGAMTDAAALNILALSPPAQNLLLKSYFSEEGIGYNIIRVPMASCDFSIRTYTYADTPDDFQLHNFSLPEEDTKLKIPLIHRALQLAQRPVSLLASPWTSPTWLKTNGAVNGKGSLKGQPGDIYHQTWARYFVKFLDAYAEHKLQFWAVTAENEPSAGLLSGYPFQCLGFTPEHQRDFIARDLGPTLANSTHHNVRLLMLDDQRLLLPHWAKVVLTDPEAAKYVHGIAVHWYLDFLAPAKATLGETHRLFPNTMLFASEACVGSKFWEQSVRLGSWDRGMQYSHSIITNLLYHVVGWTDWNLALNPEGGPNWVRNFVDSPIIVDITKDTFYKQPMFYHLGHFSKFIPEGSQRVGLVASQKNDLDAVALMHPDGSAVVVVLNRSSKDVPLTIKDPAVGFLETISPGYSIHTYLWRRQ
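Normal human glucocerebrosidase (0.2 nM final) was assayed with resorufin β-D-glucopyranoside (30 uM final) in 50mM citric acid/KH2PO4, 10mM sodium taurocholate, 0.01% tween-20, pH 5.9. Compounds were titrated; fluorescence (Ex 548, Em 600) read after 20 min at RT.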
Luciferase inh: blocks Photinus pyralis firefly luciferase activity; P08659; purified firefly luciferase, luminescence, 8 min; Potency, µM (doses to about 57.1 µM), without a hit: top-dose activity change, negative = inhibition, usual class: inhibitors; 2.2% of 72,000 active; AID 411; active = well fitted inhibition curve with a large enough effect; note: % is set by controls: 0 for no effect and ±100 for the full control effect; nearly all actives have a fitted effect of over 40% in size
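Luminescence read-out after 8 min at room temperature; enzyme reaction used luciferin plus 10 uM ATP (linear range) in imidazole buffer pH 7.2 with KCl, MgCl2, Tween 20 and BSA. Each sample was run as a titration.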
Bst PK mod: modulators of Bacillus stearothermophilus pyruvate kinase; purified pyruvate kinase, luminescence ATP production; ribose 5-phosphate activator present at AC10; Potency, µM; 1.2% of 51,000 active; in the data active = potency below about 11 µM;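 the screen sought inhibitors and activators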;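 note: scaled between full activation by ribose 5 phosphate and full inhibition by luteolin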
The depositor's hits bear a star; [ ] = dose if it differs, or a comment. Sampled rows, rich in hits. Any-hit rate of the full collection: about 3.4%. Potency is the fitted concentration of half-maximal effect.

Results for O=C(CCN1CCC(c2ccccc2)C1)c1cccs1 (configuration not stated) ?
GBA mod: >76.9; Luciferase inh: -1.9%; Bst PK mod: >57

Results for COc1ccc(OCC(=O)Nc2ccc(C)cc2)cc1 ?
GBA mod: >76.9; Luciferase inh: -7.2%

What do the screens show for `COc1ccc2c(c1)-c1nc(NC(=O)c3ccco3)sc1CC2`?
GBA mod: >76.9; Luciferase inh: -17.5%

How did C=C[C@@]1(C)CC(=O)[C@@]2(O)[C@@]3(C)[C@@H](O)CCC(C)(C)[C@@H]3[C@H](OC(=O)CCN(C)C)[C@H](OC(C)=O)[C@@]2(C)O1 do in these assays?
Luciferase inh: -1.4%

Results for O=C(c1ccncc1)N1CCC[C@@]2(CCN(c3cccc(-c4ccccc4)c3)C2)C1 ?
Luciferase inh: -0.2%[11.4 µM]

Results for Cc1ccc2nc(-c3cccnc3)oc2c1 ?
GBA mod: >76.9; Luciferase inh: 25.1µM*; Bst PK mod: inactive

What do the screens show for `Cc1cccc(Nc2nc(N)nc(CN3CCN(c4ccccc4)CC3)n2)c1`?
GBA mod: 4.34*; Luciferase inh: 1.4%; Bst PK mod: >57

How did CCNc1ncc2nc(-c3ccc(F)cc3)c(=O)n(CCC#N)c2n1 do in these assays?
Luciferase inh: 0.1%[11.4 µM]

How did COc1nc(-c2ccccc2)cc(-c2ccc(OC)c(OC)c2)n1 do in these assays?
Luciferase inh: -19.8%

Results for COC(=O)c1ccc(CSc2nc3c(c(=O)n2-c2ccc(Br)cc2)SCC3)o1 ?
GBA mod: 4.94*; Luciferase inh: -1.5%; Bst PK mod: >57

Results for O=C(c1cccs1)c1ccc(-c2cccs2)s1 ?
GBA mod: >76.9; Luciferase inh: 5.01µM*; Bst PK mod: 6.31*

Results for COCCn1c(=O)cnc2cnc(Oc3ccccc3)nc21 ?
Luciferase inh: 1.0%[11.4 µM]

What do the screens show for `CCC1(C)Cc2nc3sc(C(=O)O)c(N)c3cc2CO1` (configuration not stated)?
GBA mod: >76.9; Luciferase inh: -3.2%; Bst PK mod: >57

Results for Cc1ccc(C)c(CSc2nnc(-c3cccnc3)o2)c1 ?
GBA mod: >76.9; Luciferase inh: 1.3%; Bst PK mod: >57

What do the screens show for `O=C(O)c1cc(/C=N\O)ccc1OCc1ccccc1`?
GBA mod: >76.9; Luciferase inh: -1.0%; Bst PK mod: >57

How did COc1ccccc1NS(=O)(=O)c1cccc2cccnc12 do in these assays?
Luciferase inh: 3.7%

What do the screens show for `O=c1c(-c2ccccc2)nc2cnc(N3CCOCC3)nc2n1CCc1ccccc1`?
Luciferase inh: -0.2%[11.4 µM]

What do the screens show for `Cc1cc(C)c(NC(=O)NC(=O)c2cccc(F)c2)c(C)n1`?
GBA mod: inactive; Luciferase inh: -1.3%; Bst PK mod: >57

How did CN1[C@@H]2CC[C@H]1CC(OC(=O)[C@@H](O)c1ccccc1)C2 (some centres not stated) do in these assays?
Luciferase inh: 3.5%[11.4 µM]

What do the screens show for `N[C@H](C(=O)O)c1ccc(C(=O)O)cc1`?
Luciferase inh: -0.6%

Results for COc1cccc2sc(Nc3nc(-c4ccccn4)cs3)nc12 ?
GBA mod: >76.9; Luciferase inh: inconclusive

How did Cc1ccccc1CS(=O)(=O)CCC(=O)NCCCN1CCN(c2ccccc2F)CC1 do in these assays?
GBA mod: >76.9; Luciferase inh: 1.9%; Bst PK mod: >57

Results for CC(=NC1CCCCC1)C1=C(O)c2ccccc2C1=O ?
Luciferase inh: 7.94µM*

Results for C#CCCCO/N=C1/C[C@@H](O)[C@@H](O)[C@@H]2[C@@H]3C(=O)N(C[C@@H]4CCCO4)C(=O)[C@H]3CC[C@H]12 ?
Luciferase inh: -1.0%[11.4 µM]

Results for CCOC(=O)CC(=O)CSc1nc(-c2cccnc2)ccc1C#N ?
Luciferase inh: -6.9%; Bst PK mod: inactive

How did COc1ccccc1CN1CCCC2(CCN(C(=O)c3ccncc3)CC2)C1 do in these assays?
Luciferase inh: 0.9%[11.4 µM]

Results for CN(C)/C=N/c1sc2c(c1C#N)CCC2 ?
GBA mod: >76.9; Luciferase inh: -4.0%; Bst PK mod: >57

How did CC1(C(=O)CSc2nc3ccccc3s2)CCC(=O)O1 (configuration not stated) do in these assays?
Luciferase inh: 0.4%[25.5 µM]; Bst PK mod: 10.2*

How did Cc1cc(NC(=O)NC(=O)c2ccc(F)cc2F)n[nH]1 do in these assays?
GBA mod: >76.9; Luciferase inh: 15.8µM*

How did Cc1cc(N2CCC(C)CC2)n2ncc(-c3ccccc3)c2n1 do in these assays?
GBA mod: inactive; Luciferase inh: 15.8µM*; Bst PK mod: inconclusive

How did Brc1ccc(-c2csc(/N=C/N3CCOCC3)n2)cc1 do in these assays?
GBA mod: >76.9; Luciferase inh: -9.6%; Bst PK mod: inconclusive
